PubChem BioAssay

Tests used:
[1] = molecular target: Tumor necrosis factor receptor superfamily member 10B (Homo sapiens) (UniProt O14763); assay: caspase-8 TRAIL sensitization, hit retest, confirmation, cell-based, NB7+caspase-8, with/without TRAIL, luminescence panel (AID 651596); details: NB7 neuroblastoma + caspase-8, TRAIL sensitization, luminescence viability, with TRAIL, mean of runs, at 10 µM, stronger effect = higher value
[2] = as above; details: NB7 neuroblastoma + caspase-8, without TRAIL, luminescence viability, without TRAIL, mean of runs, at 10 µM

Tumor necrosis factor receptor superfamily member 10B (Homo sapiens), sequence (O14763 whole entry, looked up): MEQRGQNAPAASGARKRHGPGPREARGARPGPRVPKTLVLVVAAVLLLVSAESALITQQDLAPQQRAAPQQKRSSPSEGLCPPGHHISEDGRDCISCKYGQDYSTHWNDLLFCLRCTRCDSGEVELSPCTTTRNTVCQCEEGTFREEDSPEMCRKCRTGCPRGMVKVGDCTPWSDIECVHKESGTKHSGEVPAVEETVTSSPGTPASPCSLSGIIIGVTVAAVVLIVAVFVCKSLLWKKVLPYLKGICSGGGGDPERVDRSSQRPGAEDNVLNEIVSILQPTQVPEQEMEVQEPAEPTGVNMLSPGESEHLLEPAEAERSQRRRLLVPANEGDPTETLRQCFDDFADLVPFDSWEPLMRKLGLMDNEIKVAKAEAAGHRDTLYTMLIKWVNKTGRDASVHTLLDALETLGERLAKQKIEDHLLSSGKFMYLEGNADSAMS

SMILES: CC(C)Nc1ccc(-n2nc3ccccc3[n+]2[O-])cc1
- activity [1]: 62.5%
- activity [2]: 61%

SMILES: COc1cc(C2CC(c3cccs3)=NN2C(=O)CCl)ccc1OC(F)F (stereo unspecified)
- activity [1]: 99.5%
- activity [2]: 99.5%

SMILES: Cc1ccc(C(=O)Nc2ncc(C)s2)s1
- activity [1]: 80.2%
- activity [2]: 79%

SMILES: Cc1nc(-c2ccc(NC(=O)c3ccccc3)cc2)cs1
- activity [1]: 80.8%
- activity [2]: 76.2%

SMILES: C/C(=N\NC(=O)c1ccc2c(c1)OCO2)c1ccco1
- activity [1]: 53.5%
- activity [2]: 57.3%

SMILES: O=c1c2ccccc2oc2ccc(-c3ccc4cc[nH]c4c3)cc12
- activity [1]: 36.5%
- activity [2]: 35.8%

SMILES: COc1ccc2c(c1OC)C(=O)OC2Nc1nc(-c2ccc(-c3ccccc3)cc2)cs1 (stereo unspecified)
- activity [1]: 47.4%
- activity [2]: 49.4%

SMILES: CCc1sc(C(=O)N2CCc3ccccc32)cc1C
- activity [1]: 46.1%
- activity [2]: 44.7%

SMILES: C=C1C(=O)OC2C=C(CO)C3OC3C3OC3(C)CC(OC(=O)/C(=C/C)COC(C)=O)C12 (stereo unspecified)
- activity [1]: 70.1%
- activity [2]: 81%

SMILES: O=C(C[C@H]1C[C@H](C(=O)N2CCCCC2)[C@@]2(CCc3ccccc3)c3[nH]c4ccc(Cl)cc4c3CCN2C1=O)NCCC1=CCCCC1
- activity [1]: 46.3%
- activity [2]: 86.7%

SMILES: O=C(Nc1ccc2c(c1)OCCO2)c1ccccn1
- activity [1]: 75.8%
- activity [2]: 69.1%

SMILES: COc1ccc(CCNc2cc(N3CCN(C(=O)c4ccccc4F)CC3)ccc2[N+](=O)[O-])cc1OC
- activity [1]: 73.7%
- activity [2]: 64.7%

SMILES: CCc1ccc(C2=NNC(=Nc3cccc(S(=O)(=O)N(C)C)c3)SC2)cc1
- activity [1]: 76.8%
- activity [2]: 75%

SMILES: CC1CCN(c2ccc(-c3ccc(NC(=O)C(F)(F)F)cc3)nn2)CC1
- activity [1]: 94.6%
- activity [2]: 96%

SMILES: CC(C)(C)c1ccc(-c2nc3cc(N)ccc3o2)cc1
- activity [1]: 81.9%
- activity [2]: 80.5%

SMILES: Cn1c(C(=O)NCCC2=CCCCC2)cc2c(=O)n3ccccc3nc21
- activity [1]: 59.6%
- activity [2]: 57.7%

SMILES: CCC(C)c1ccc(NC(=O)c2cccs2)cc1 (stereo unspecified)
- activity [1]: 72.8%
- activity [2]: 68.1%

SMILES: COc1ccc(C2C(C(=O)N3CCN(c4ccccc4F)CC3)c3ccccc3C(=O)N2C)cc1 (stereo unspecified)
- activity [1]: 74.5%
- activity [2]: 59%

SMILES: O=S(=O)(c1ccc(Br)cc1)N1CCN(c2ccc3nnc(-c4ccccc4)n3n2)CC1
- activity [1]: 76.2%
- activity [2]: 64.3%

SMILES: O=C(CSc1nnc(NC(=O)c2ccccc2)s1)NCc1ccco1
- activity [1]: 64.5%
- activity [2]: 73.1%

SMILES: COc1ccc(-c2ccc3sc4ccccc4c(=O)c3c2)cn1
- activity [1]: 63.2%
- activity [2]: 61.5%

SMILES: CCCCN(C)C(=O)c1ccc(Nc2nc(C(N)Cc3ccc(C(F)(F)F)cc3)cs2)nc1 (stereo unspecified)
- activity [1]: 56.9%
- activity [2]: 90.2%

SMILES: COc1cccc(CSc2nc3ccncc3[nH]2)c1
- activity [1]: 87.7%
- activity [2]: 88.4%
